# Reference: the supplement of paper PMC4894684
# Where a name gives a salt, the structure may show the parent alone. ± gives the standard deviation of the averaged measurements.
# Test system: Toxoplasma gondii RH (in HFF)
# Experiment: parasite growth relative to the screen mean (all compounds = 100%); higher = less inhibition of parasite growth
# Conditions: 5 µM; 72 h; oxygen 21 %
# Method in brief: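 Confluent human foreskin fibroblasts in 96-well plates received library compounds by pin transfer at 5 µM final, taken from 10 mM DMSO stocks. Within 2 h the cells were infected with RH β-Gal–GFP Toxoplasma at MOI 1:5 and cultured 72 h at 21% O2. A CPRG β-Gal assay read against in-plate standard curves gave parasite number, and growth is stated relative to the screen mean, where all compounds = 100%, averaged across two screens.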
row,SMILES,parasite growth [%]
1,CN(Cc1ccccc1)C(=O)[C@H](Cc1ccc2ccccc2c1)NC(=O)[C@@H]1CCCN1C(=O)Nc1ccccc1[N+](=O)[O-],110 ± 9.9
2,CCN(CC)CCOC(=O)C1(c2ccc([N+](=O)[O-])cc2)CCCC1 [Nitrocaramiphen hydrochloride],99.3 ± 34
3,O=C(O)C1CCCN(CCC=C(c2ccccc2)c2ccccc2)C1 (centres undefined),122 ± 26
4,CCOC(=O)[C@@H](C)Oc1cccc2c(=O)n(CC(=O)Nc3ccc4c(c3)OCCO4)ccc12,118 ± 12
5,CN(CCCN1c2ccccc2CCc2ccccc21)CC(=O)c1ccc(Cl)cc1 [Lofepramine],185.3 ± 1.1
6,O=c1[nH]c2cc(Cl)ccc2c(O)c1-c1cccc(Oc2ccccc2)c1,103 ± 19
7,O=C(O)CCC/C=C\C[C@@H]1CO[C@H](C(F)(F)F)O[C@@H]1c1ccccc1O,102 ± 25
8,NC(=O)CCCCn1ccc(NC(N)=NCC(F)(F)F)n1,95.1 ± 10
9,FC(F)(F)c1ccc(/C=C/c2nc(COc3ccc(CCCCn4ccnn4)cc3)co2)cc1,36 ± 14
10,NCC(O)(CS(=O)(=O)O)c1ccc(Cl)cc1 (centres undefined) [2-Hydroxysaclofen],132 ± 20
11,c1cnc(N2CCN(Cc3ccc4c(c3)OCO4)CC2)nc1 [Piribedil],70.3 ± 8.6
12,N#C/C(=C\c1ccc(O)c(O)c1)C(=O)NCCCc1ccccc1,154 ± 16
13,CCN(CC)CCOc1ccc(Cc2ccccc2)cc1 [DPPE fumarate],75.7 ± 1.7
14,NCCCCCCCCCCNS(=O)(=O)c1cccc2c(Cl)cccc12 [A-7 hydrochloride],142 ± 17
15,COc1cc(OC)c(NC(=O)Nc2cc(C)on2)cc1Cl,135 ± 17
16,CC#C[C@]1(O)CC[C@H]2[C@@H]3CCC4=CC(=O)CCC4=C3[C@@H](c3ccc(N(C)C)cc3)C[C@@]21C [Mifepristone],135 ± 14
17,CS(=O)(=O)c1ccc(-c2cc(Br)sc2-c2ccc(F)cc2)cc1,47.5 ± 14
18,Nc1nc2ccc(Cl)cc2c2nc(-c3ccco3)nn12,131 ± 14
19,Cc1cccc(C#Cc2ccccc2)n1 [MPEP hydrochloride],101 ± 37
20,CN(C)CCC=C1c2ccccc2COc2ccccc21 [Doxepin hydrochloride],159 ± 36

row,SMILES,parasite growth [%]
1,CC[N+](C)(CC)CC(=O)Nc1c(C)cccc1C [N-Methyllidocaine iodide],119 ± 24
2,O=Nc1ccc(O)c2ncccc12,< 0
3,CC(C)NCC(O)COc1ccccc1-n1cccc1 (centres undefined) [Isamoltane hemifumarate],97 ± 39
4,Nc1nc(NCC2CCC(CNS(=O)(=O)c3cccc4ccccc34)CC2)nc2ccccc12 (centres undefined),< 0
5,CN(Cc1ccccc1)C(=O)[C@H](Cc1ccc2ccccc2c1)NC(=O)[C@@H]1C[C@@H](O)CN1C(=O)c1cn(C)c2ccccc12,138 ± 4.8
6,CCn1c(=O)[nH]c2ccccc21,67.92 ± 0.3
7,NC(=O)N/N=C/c1ccc(Oc2ccc(F)cc2)cc1,145 ± 19
8,Clc1ccc2nsnc2c1NC1=NCCN1 [Tizanidine hydrochloride],113 ± 2.4
9,CCCNC(=O)N1N=C(c2ccc(N)cc2)c2cc3c(cc2C1C)OCO3 (centres undefined),99.9 ± 32
10,COc1cc(Br)c(S(=O)(=O)Nc2ccc(Cl)c(O[C@@H]3CCN(C)C3)c2)cc1OC,57.1 ± 16
11,O=C(O)C1=CCCN(CCON=C(c2ccccc2)c2ccccc2)C1,159 ± 9.8
12,N[C@H](C(=O)O)c1cc(O)cc(O)c1,119 ± 4.9
13,COc1cc(N)c(Cl)cc1C(=O)NC1CCN(CCCOc2ccc(F)cc2)CC1OC (centres undefined) [Cisapride],20.8 ± 7.1
14,Clc1ccc(CCCOCCCN2CCCCC2)cc1,45.7 ± 21
15,COc1nccc(-c2c(-c3ccc(F)cc3)ncn2C2CCC(O)CC2)n1 (centres undefined),< 0
16,O=C1c2ccccc2CCC1CNCCc1ccc(O)cc1 (centres undefined) [HEAT hydrochloride],68.1 ± 13
17,"Nc1ncnc2c1nc(Br)n2[C@@H]1O[C@@H]2COP(=O)(O)O[C@H]2[C@H]1O [8-Bromo-cAMP, sodium salt]",125 ± 25
18,COc1cc(/C=C(\C#N)C(N)=O)cc(CSc2nc3ccccc3s2)c1O,128 ± 3.3
19,CCCCCCCCCCC[C@@H](C[C@@H]1OC(=O)[C@H]1CCCCCC)OC(=O)[C@H](CC(C)C)NC=O [Orlistat],< 0
